# Records with an inconclusive call do not appear. Active and inactive are the calls of the source. Calls follow the shape of the full dose curve.
# Molecular target: Beta-2 adrenergic receptor (Homo sapiens) (UniProt P07550)
# Test: Adrenergic beta2 receptor (ADRB2) small molecule antagonists, cell-based qHTS assay (AID 1963592); also: nearly all actives have a fitted effect of over 50% in size
# Conditions: CHO-ADRB2 cells, isoproterenol-stimulated cAMP HTRF ratio, 0.5 h; series mostly up to 92.4 µM; activity change, negative = inhibition: at the top concentration
# Source text: U.S. Tox21 Program National Center for Advancing Translational Sciences [NCATS] Division of Preclinical Innovation [DPI] U.S. Environmental Protection Agency [EPA] National Institutes of Environmental Health Sciences [NIEHS] National Toxicology Program [NTP] U.S. Food and Drug Administration [FDA] Tox21 Assay Overview: Beta adrenergic receptors (Beta-ARs) belong to the G-protein coupled receptor (GPCR) superfamily, includes three subtypes - beta1, beta2, and beta3. Beta1-AR is the predominant receptor subtype expressed in the heart, and beta2-AR is expressed in the kidney, lung, blood vessel and in the heart, and beta3 is found in the adipocytes. Beta1 and 2 ARs couple to Gs protein and elevate cyclic adenosine mono phosphate (cAMP), which activates protein kinase A and leads to the downstream signaling responsible for the physiological actions. Beta-AR agonists or antagonists are the most prescribed therapeutic agents for heart failure and asthma, and these were one of the first target receptors for the rational drug design. Tox21 10K compound library was screened using the cAMP-Gs dynamic assay (Cisbio Bioassays, Shelton, CT) to identify agonists/antagonists of the Gs-coupled human adrenergic, beta2 receptor (ADRB2) in the CHO-ADRB2 cell line (Codex BioSolutions, Inc. Gaithersburg, MD), which stably over-expresses ADRB2. The principle of cAMP-Gs dynamic assay is based on HTRF technology, which facilitates the fluorescence resonance energy transfer (FRET) between donor Europium cryptate and acceptor d2-labeled cAMP. The cAMP generated within cells competes with the red acceptor, d2-labled cAMP, for binding to the monoclonal anti-cAMP-cryptate (Europium donor). An increase in intracellular cAMP leads to the disruption of FRET signal, and the signal is inversely proportional to the cAMP concentration. Propranolol HCl (Sigma-Aldrich, St. Louis, MO) was used as a positive control in the screening.
# Tox21 Assay Protocol Summary: CHO-ADRB2 cells were dispensed at 1,000/well in 4uL assay medium into white/solid 1536-well plates (Greiner Bio-One North America Inc., Monroe, NC) using a Multidrop Combi dispenser (ThermoFisher Scientific, Waltham, MA). The assay plates were incubated at 37C and 5% CO2 for an overnight (18-20hr). Then positive control and test compounds dissolved in DMSO were transferred to the assay plates at 23nL using a Pintool station (Wako, San Diego, CA). Following the compound and positive control transfer, 1uL agonist-stimulation mix containing 1nM Isoproterenol HCl, 100uM IBMX and 25uM Ro-20-1724 was added to each well of the assay plates using BioRAPTR Flying Reagent Dispenser (FRD, Beckman Coulter, Brea, CA). The assay plates were incubated at room temperature for 0.5hr. Then 2.5ul each d2-labled cAMP and anti-cAMP-cryptate solutions were added separately to each well of the assay plates using an FRD and the assay plates were incubated at room temperature for 1hr. The fluorescence signal was measured at two different wavelengths (665nm and 615nm) using an Envision plate reader (Perkin Elmer, Shelton, CT). Data were expressed as the ratio of 665 nm/615 nm.
# % is scaled to controls: 0 for no effect and ±100 for the full control effect.
# Chain of Beta-2 adrenergic receptor (Homo sapiens) (P07550 whole entry, looked up): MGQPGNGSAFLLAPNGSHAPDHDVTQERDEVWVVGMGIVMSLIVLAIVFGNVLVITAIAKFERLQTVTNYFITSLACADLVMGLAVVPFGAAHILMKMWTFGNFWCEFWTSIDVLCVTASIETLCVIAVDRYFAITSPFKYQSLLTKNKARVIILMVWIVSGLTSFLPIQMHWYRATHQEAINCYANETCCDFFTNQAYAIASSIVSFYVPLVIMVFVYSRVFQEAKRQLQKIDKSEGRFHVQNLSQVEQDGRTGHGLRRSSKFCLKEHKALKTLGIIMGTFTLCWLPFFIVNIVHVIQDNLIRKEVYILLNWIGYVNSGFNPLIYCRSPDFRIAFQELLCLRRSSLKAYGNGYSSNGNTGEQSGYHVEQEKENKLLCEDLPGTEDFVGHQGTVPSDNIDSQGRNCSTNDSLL
SMILES,"activity change, negative = inhibition",Potency
N#Cc1cc(NC(=O)C(=O)O)c(Cl)c(NC(=O)C(=O)O)c1,-8.02% [at 42.5 µM] (inactive),
CC1COc2ccccc2N1C(=O)C(Cl)Cl (stereo not given),,inactive
C=CCCCCCCCCO,7.52% (inactive),
CC(=O)O[C@@H]1CC2C3CCc4cc(OC(=O)c5ccccc5)ccc4C3CCC2(C)[C@H]1OC(C)=O (stereo not given in full),1.32% [at 42.5 µM] (inactive),
[O-][n+]1ccc(Cl)cc1,15.4% (inactive),
CCOC(=O)CC(C(C)=O)C(C)=O,-1.26% (inactive),
CCOC(=O)c1ccc(O)c(O)c1,8.83% [at 42.5 µM] (inactive),
N[C@H]1C(O)O[C@H](CO)[C@@H](O)[C@@H]1O (stereo not given in full),1.11% [at 42.5 µM] (inactive),
CCOc1ncc(F)c(=O)[nH]1,6.57% [at 42.5 µM] (inactive),
CC(=O)NC(Cc1ccccc1)C(=O)O (stereo not given),0.755% [at 42.5 µM] (inactive),
Oc1ccc(O)c2c(O)cccc12,3.08% (inactive),
CCOc1ccccc1C(N)=O,,inactive
O=c1[nH]c(=O)n([C@H]2CCCO2)cc1F,,inactive
CCCCOCCOCCOCCCC,-0.487% (inactive),
O=C1Cc2cc(Cl)ccc2N1,4.61% [at 42.5 µM] (inactive),
CC(=O)c1ccc2ccccc2c1,-0.936% (inactive),
CC(=O)N(c1onc(C)c1C)S(=O)(=O)c1ccc(N)cc1,-0.287% [at 42.5 µM] (inactive),
CC1=CC[C@@H]2C[C@H]1C2(C)C,-16.3% [at 19 µM] (inactive),
CC(C)(C)NC(=O)[C@@H]1CN(Cc2cccnc2)CCN1C[C@@H](O)C[C@@H](Cc1ccccc1)C(=O)N[C@H]1c2ccccc2C[C@H]1O,,inactive
O=C(c1ccccc1)C1(O)CCCCC1,-10.4% (inactive),

SMILES,"activity change, negative = inhibition",Potency
CC/C=C\C#N,4.91% (inactive),
O=C(Cl)c1ccc(C(=O)Cl)cc1,,inactive
CC(C)=O,-0.354% (inactive),
NS(=O)(=O)c1ccc(NC(=O)CCC(=O)O)cc1,0.887% [at 42.5 µM] (inactive),
O=C(O)c1ccco1,2.27% (inactive),
Cl/C(=C\n1cncn1)c1ccc(Cl)cc1Cl,1% [at 42.5 µM] (inactive),
CC(C)(Oc1ccc(CCNC(=O)c2ccc(Cl)cc2)cc1)C(=O)O,,inactive
CC(C)C(=O)OC(=O)C(C)C,2.1% (inactive),
CN(C)c1ccc(Cc2ccc(N(C)C)cc2)cc1,,inactive
CCCC(=O)Nc1ccc(O)c(C(C)=O)c1,-11.2% [at 42.5 µM] (inactive),
O,,inactive
O=C(O)c1cc(O)c(O)c(O)c1,,inactive
CC(=O)N(O)CCCCCNC(=O)CCC(=O)N(O)CCCCCNC(=O)CCC(=O)N(O)CCCCCN,12.3% [at 42.5 µM] (inactive),
CC(=O)OCC(=O)[C@@]1(O)CC[C@H]2[C@@H]3CCC4=CC(=O)C=C[C@]4(C)[C@H]3[C@@H](O)C[C@@]21C,1.29% [at 42.5 µM] (inactive),
CCCCCCCCCCCCCCCCC,6.35% (inactive),
Clc1ccc(C(c2ccccc2Cl)C(Cl)Cl)cc1 (stereo not given),,inactive
CCc1c(C(=O)O)c(=O)cnn1-c1ccc(Cl)cc1,5.57% (inactive),
CCOc1ccc(N)c([N+](=O)[O-])c1,-5.18% (inactive),
CC(=O)N1C[C@H](O)C[C@H]1C(=O)O,1.93% [at 42.5 µM] (inactive),
Cc1ccc(S(=O)(=O)NC(=O)NC2CCCC2)cc1,-5.96% [at 42.5 µM] (inactive),

# Source: PubChem BioAssay (Tox21)
